G9a inh = inhibitors of human histone lysine methyltransferase G9a. Q96KQ7. G9a H3K9 monomethylation, AlphaScreen, 2 h. Potency, µM (doses to about 102 µM), inactives show at the highest dose activity, negative = inhibition, usual class: inhibitors. 8.8% of 350,000 active; further: on the % scale 0 is the no-effect control and ±100 the full control effect; nearly all actives have a fitted effect of over 75% in size
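Compounds were preincubated with 20 nM G9a for 15 min, after which biotinylated H3K9 peptide (500 nM) and SAM (20 uM) started a 2 h room-temperature reaction. Monomethylated product was quantified by antibody-based AlphaScreen chemiluminescence.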
BAZ2B inh = blocks human BAZ2B. AlphaScreen BAZ2B-H3K14Ac peptide displacement. Potency, µM (highest dose often 114 µM), inactives show at the top dose activity change, negative = inhibition, usual class: inhibitors. 4.4% of 360,000 active. AID 504333; further: on the % scale 0 is the no-effect control and ±100 the full control effect; nearly all actives have a fitted effect of over 60% in size
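In this displacement format the biotinylated H3(5-23) peptide acetylated at Lys14 serves as ligand at 50 nM, with BAZ2B at 50 nM in PBS pH 7.4 containing 0.01% Tween-20. Donor and acceptor beads are 10 ug/mL final.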
HP1b chromo inh = blocks HP1-beta chromodomain binding to methylated histone tails; AlphaScreen HP1-beta / biotin-H3K9me3 peptide binding; Potency, µM (doses to about 114 µM), for inactives: at the highest dose activity change, negative = inhibition, actives largely listed as inhibitors; 0.56% of 390,000 active; AID 540317; further: nearly all actives have a fitted effect of over 70% in size
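Compound inhibition of the preformed complex between 50 nM HP1-beta and 50 nM biotinylated H3K9me3 peptide was read by AlphaScreen. Buffer was PBS pH 7.4 with 0.01% Tween-20. Incubations ran 30 min at room temperature, with 10 ug/mL donor/acceptor beads.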
JMJD2A Tudor inh = inhibitors of human JMJD2A Tudor domain; 4.4% of 390,000 active; AlphaScreen JMJD2A-Tudor / H3K4me3 peptide binding; O75164; Potency, µM (doses to about 114 µM), without a hit: at the highest dose activity change, negative = inhibition, hits mostly inhibitors; AID 504339; further: on the % scale 0 is the no-effect control and ±100 the full control effect; nearly all actives have a fitted effect of over 50% in size
Sfp PPTase inh = inhibitors of Bacillus subtilis Sfp phosphopantetheinyl transferase; Q9F4F7; Biochemical Sfp PPTase activity, qHTS; Potency, µM, inactives show largest response in the series, negative = inhibition, most hits filed as inhibitors; 3.5% of 310,000 active; AID 1490;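 further: the enzyme is Sfp with the accession as filed and its product quenches rhodamine fluorescence; 0% = enzyme reaction without inhibitor and -100% = no enzyme wells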
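Compounds were incubated with enzyme (final 15 nM) for 15 min at room temperature before substrate addition started the reaction. Fluorescence at 525 nm excitation, 598 nm emission was recorded immediately and after 30 minutes.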
* = called active by the depositor; u = inconclusive; x = no result shown; [ ] = another dose, or the depositor's remark. Compounds with a hit are over-represented: about 12% of the library has one in this group of screens. The call rests on the fitted dose curve; in most records, active means well fitted curve in the direction sought with a large enough effect; inconclusive means small, poorly fitted or top-dose-only effect, or another doubt; inactive means no such curve, though single readings can be large; an effect the other way counts as inactive or inconclusive. Potency means the concentration at half of the fitted maximal effect.

SMILES	G9a inh	BAZ2B inh	HP1b chromo inh	JMJD2A Tudor inh	Sfp PPTase inh
Nc1c(C(=O)c2ccccc2)sc(Nc2ccc(Cl)c(Cl)c2)c1C(=O)Nc1ccccc1	13µM*	25µM*	u	45µM*	x
CC1=C(C)/C(=N\OC(=O)/C=C/c2ccccc2)C=CC1=O	1%	-6%	u	18µM*	9%
S=C(Nc1ccc(N2CCOCC2)cc1)Nc1ccc2snnc2c1	28µM*	-32%	-13%	u	-67%
COc1ccccc1NC(=O)CSc1ccc(-c2ccco2)nn1	u	u	21%	-25%	45µM*
O=C1Cc2ccccc2C(=O)N1c1ccccc1	14%[59 µM]	-2%	0%	-7%	9%
O=C(Nc1cc(S(=O)(=O)Nc2ccc(Cl)cc2)ccc1O)c1ccc(S(=O)(=O)N2CCCCCC2)cc1	-115%[59 µM]	u	-18%	-21%	3.2µM*
O=C(Cn1c(=S)[nH]c2ccccc21)c1ccccc1	3.5µM*	-1%	42%	u	-18%
CCc1ccc(C(=O)C(C)OC(=O)Cn2cnc3c2c(=O)n(C)c(=O)n3C)cc1 (configuration not stated)	15%[2.33 µM]	14%	16%	-3%	x
Nc1nc(NCc2ccco2)nc(N2CCOCC2)c1[N+](=O)[O-]	14%[12.7 µM]	-13%	16%	-15%	-2%
CC1CCCN(C(=O)C2CC(=O)N(c3ccc(Cl)cc3)C2)C1 (configuration not stated)	45µM*	-3%	-20%	-21%	-7%
CCOC(=O)N1CCN(S(=O)(=O)c2ccc(C(=O)NNc3nc4c(C)cccc4s3)cc2)CC1	35µM*	u	-4%	u	u
O=C(O)c1ccc(N=NNc2cccc([N+](=O)[O-])c2)cc1	45µM*	-30%	-4%	-16%	6%
Cc1oc2c(O)c(O)ccc2c(=O)c1-c1ccccc1	u	u	17%	8.9µM*	50µM*
Nc1nnnn1/N=C/c1ccccc1C(F)(F)F	14%[2.33 µM]	4%	-7%	-26%[11.4 µM]	2%
Cc1ccn2c(NC3CCCCC3)c(-c3ccc(C)o3)nc2c1	x	x	11%	u	x
CC1CN(CC(O)COC(c2ccccc2)c2ccccc2)CC(C)O1 (configuration not stated)	35µM*	56µM*	u	0.89µM*	u
Cc1cccc(Nc2ccc(C(=O)O)cc2[N+](=O)[O-])c1C	-22%	-24%	-8%	-15%	-1%
CC(=O)c1cccc(NC2c3ncccc3C(=O)N2Cc2ccco2)c1 (configuration not stated)	50µM*	-31%	25%	-13%	79µM*
O=S(=O)(c1ccc(Cl)s1)N1CCN(CCc2ccccc2)CC1	x	-12%	28%	-7%	5%
O=C(CNC(=O)c1cccs1)Nc1ncccc1O	10%	56µM*	15%	-12%	x
CCCC(=O)OCCNc1cc(Sc2nc3ccccc3[nH]2)c2nonc2c1[N+](=O)[O-]	u	u	u	79µM*	10µM*
COc1ccc2c(c1)-c1nc(NC(=O)c3cccc(Br)c3)sc1CC2	u	-10%	43%	-30%	x
COc1ccc(-c2cc(C(=O)OCC(=O)c3c(N)n(C)c(=O)n(C)c3=O)c3ccccc3n2)cc1	8%	-14%	56%	13%	10%

From PubChem
